From PubChem BioAssay (Tox21)
Records with an inconclusive call do not appear. Values without a mark were called inactive. Calls come from the whole dose curve; as a rule, active = well fitted cell-killing curve with a large enough effect in the repeat runs (not every such curve was filed as active); inconclusive = weak or mixed curves, or effect the other way; inactive = no such curve, though single readings can be large or run the other way.

Assay: qHTS assay to identify small molecule antagonists of the farnesoid-X-receptor (FXR) signaling pathway - cell viability counter screen (AID 743221); note: nearly all actives have a fitted effect of over 50% in size
Settings: FXR-bla HEK293T viability, CellTiter-Glo luminescence, 16 h; series mostly up to 62.6 µM; activity change, negative = cytotoxicity: at the top concentration
From the text: National Center for Advancing Translational Sciences [NCATS]
NIH Chemical Genomics Center [NCGC]
U.S. Environmental Protection Agency [EPA]
National Institutes of Environmental Health Sciences [NIEHS]
National Toxicology Program [NTP]
U.S. Food and Drug Administration [FDA]
The farnesoid-X-receptor (FXR), a nuclear hormone receptor, is highly expressed in liver, intestine, kidney and adrenal cortex. Natural ligands of FXR are the bile acids (Cholic acid, Chenodeoxy cholic acid etc). FXR is an important regulator of diverse metabolic pathways, including the bile acid homeostasis, lipid and glucose metabolisms. FXR regulates the expression of target genes by binding either as a monomer or as a heterodimer with the retinoid X receptor (RXR). Numerous studies have reported that FXR exerts protective function during cholestasis, diabetes, liver regeneration, and cancer. To identify compounds that inhibit FXR signaling, GeneBLAzer FXR-UAS-bla HEK 293T cell line (Invitrogen, Carlsbad, CA) containing a beta-lactamase reporter gene under the control of a UAS response element was used to screen the Tox21 10K compound library. The cytotoxicity of the Tox21 compound library against the FXR-bla cell line was tested in parallel by measuring the cell viability using CellTiter-Glo assay in the same wells.
Tox21 Assay Protocol Summary:
FXR-bla cells were dispensed at 5000 cells/5uL/well in 1536-well black wall/clear bottom plates using a Multidrop Combi (Thermo Fisher Scientific, Waltham, MA) dispenser. After the assay plates were incubated at 37 C and 5% CO2 for 5 h, 23 nL of compounds dissolved in DMSO, positive controls or DMSO only was transferred to the assay plate by a Pintool station (Kalypsys, San Diego, CA), followed by addition of 1 uL Chenodeoxycholic acid (50 uM, final concentration in the wells). The assay plates were incubated at 37C for 16 h. After 1 uL of LiveBLAzerTM B/G FRET substrate was added using a Bioraptr Flying Reagent Dispenser (FRD) workstation (Beckman Coulter, Indianapolis, IN), the plates were incubated at room temperature for 2 h, and fluorescence intensity was measured by an Envision plate reader (PerkinElmer, Shelton, CT). For cell viability readout that measures cytotoxicity, 4uL/well of CellTiter-Glo reagent was added into the assay plates using a Bioraptr FRD. After 30 min incubation at room temperature, the luminescence intensity in the plates was measured using a ViewLux plate reader (PerkinElmer).
% is set by controls: 0 for no effect and ±100 for the full control effect.

SMILES	activity change, negative = cytotoxicity
OCC1CC=CCC1 (stereo not given)	15%
CCN(CC)CCNC(=O)c1ccc(NC(C)=O)cc1	-1.04%
Brc1cc(-c2ccc(Br)c(Br)c2Br)cc(Br)c1Br	3.21%
O=C(CS)OCCOC(=O)CS	-1.92%
C=CCCCCCCCCCCCCCCCC	-0.119% [at 5.95 µM]
CC1(C)C2=CCCC(C)(C)[C@]23CC[C@H]1C3	-24%
Nc1c(I)cc(I)c(C(=O)N(CCC(=O)O)c2ccccc2)c1I	-7.87%
C[N+]1(C)CCC(=C(c2ccccc2)c2ccccc2)CC1	-4.93%
COc1cc2c(N3CCN(C(=O)Nc4ccc(OC(C)C)cc4)CC3)ncnc2cc1OCCCN1CCCCC1	-1.69%
C/C(=N/NC(=O)c1ccncc1)C(=O)O	11.4%
CC(=O)Nc1ccccc1C	-0.699% [at 81.1 µM]
CC(C)(O)c1ccccc1CC[C@@H](SCC1(CC(=O)O)CC1)c1cccc(/C=C/c2ccc3ccc(Cl)cc3n2)c1	3.56%
CC(=O)[C@H]1CC[C@H]2[C@@H]3C=CC4=CC(=O)CC[C@@]4(C)[C@@H]3CC[C@]12C	-11.5%
O=Cc1c(Cl)cccc1Cl	4.75% [at 81.1 µM]
Cc1ccnc2ccccc12	9.45%
CC(C)c1nnc2ccc(-c3ocnc3-c3cc(F)ccc3F)cn12	-4.74%
COc1ccccc1N=Nc1c(S(=O)(=O)O)cc2cc(S(=O)(=O)O)cc(NC(C)=O)c2c1O	-0.904%
C[Si]1(C)O[Si](C)(C)O[Si](C)(C)O1	2.39%
CC(=O)OCC(=O)[C@@]12OC(C)(C)O[C@@H]1C[C@H]1[C@@H]3C[C@H](F)C4=CC(=O)C=C[C@]4(C)[C@@]3(F)[C@@H](O)C[C@@]12C	8.36%
NC(=O)Cn1c(=O)cc(CCN2CCN(c3nccc4sccc34)CC2)c2ccc(F)cc21	-4.66%

SMILES	activity change, negative = cytotoxicity
Nc1nccs1	-1.39%
CCCOCCOCCO	4.96%
Cn1c(=O)c2c(ncn2CC(=O)O)n(C)c1=O	11.5%
O=C(O)c1cccnc1C(=O)O	-18.1%
C[N+](C)(C)CCOC(N)=O	-1.39%
CCCOC(=O)c1ccc(C(=O)OCCC)nc1	20.1%
O=C(OCCOCCO)c1ccccc1Nc1cccc(C(F)(F)F)c1	-9.61%
COCC(O)CO (stereo not given)	-0.0461% [at 81.1 µM]
CC(C)(C)C(=O)O	-4.79% [at 81.1 µM]
O=C(/C=C/c1ccccc1)OCCCc1ccccc1	-10.2%
N#C[C@@H]1C[C@@H]2C[C@@H]2N1C(=O)[C@@H](N)C12CC3CC(CC(O)(C3)C1)C2	4.63%
CCCOC(=O)c1ccc(N)cc1	-8.29%
CCC(Cc1ccccc1)(C(=O)c1ccc(N2CCOCC2)cc1)N(C)C (stereo not given)	0.257%
COC(=O)c1cc(Cl)ccc1NS(=O)(=O)C(F)(F)F	-0.452%
CC1(C)C(=O)N(Br)C(=O)N1Cl	23.7%
Cc1nccn1-c1ccc(Sc2cccc(C3(C(N)=O)CCOCC3)c2)cc1	-0.875%
CO[C@@]12[C@H](COC(N)=O)C3=C(C(=O)C(C)=C(N)C3=O)N1C[C@@H]1N[C@@H]12	-2.38%
O=C(O)c1cccc(O)c1	-4.6% [at 81.1 µM]
CC(C)CCCCCOC(=O)CCCCC(=O)OCCCCCC(C)C	-4.9%
CC(C)C(=O)O	9.43%
